Each structure is given as a SMILES string. “And” between values parts separate entries of the source, which are not always exact repeats. Identical values can stand only once. Among all 370,000 compounds or so, about 660 (0.18%) were called active. The sample as a whole holds a higher share of actives than the screen did. Values without a mark were called inactive. Cut-off read from the data, not from the text of the source: active = inhibition above about 11%; inactive = the rest.

For orientation: inhibition means the drop in the measured response relative to a control, in per cent.

1-phosphatidylinositol 4,5-bisphosphate phosphodiesterase beta-3 (Homo sapiens), sequence (Q01970 whole entry, looked up): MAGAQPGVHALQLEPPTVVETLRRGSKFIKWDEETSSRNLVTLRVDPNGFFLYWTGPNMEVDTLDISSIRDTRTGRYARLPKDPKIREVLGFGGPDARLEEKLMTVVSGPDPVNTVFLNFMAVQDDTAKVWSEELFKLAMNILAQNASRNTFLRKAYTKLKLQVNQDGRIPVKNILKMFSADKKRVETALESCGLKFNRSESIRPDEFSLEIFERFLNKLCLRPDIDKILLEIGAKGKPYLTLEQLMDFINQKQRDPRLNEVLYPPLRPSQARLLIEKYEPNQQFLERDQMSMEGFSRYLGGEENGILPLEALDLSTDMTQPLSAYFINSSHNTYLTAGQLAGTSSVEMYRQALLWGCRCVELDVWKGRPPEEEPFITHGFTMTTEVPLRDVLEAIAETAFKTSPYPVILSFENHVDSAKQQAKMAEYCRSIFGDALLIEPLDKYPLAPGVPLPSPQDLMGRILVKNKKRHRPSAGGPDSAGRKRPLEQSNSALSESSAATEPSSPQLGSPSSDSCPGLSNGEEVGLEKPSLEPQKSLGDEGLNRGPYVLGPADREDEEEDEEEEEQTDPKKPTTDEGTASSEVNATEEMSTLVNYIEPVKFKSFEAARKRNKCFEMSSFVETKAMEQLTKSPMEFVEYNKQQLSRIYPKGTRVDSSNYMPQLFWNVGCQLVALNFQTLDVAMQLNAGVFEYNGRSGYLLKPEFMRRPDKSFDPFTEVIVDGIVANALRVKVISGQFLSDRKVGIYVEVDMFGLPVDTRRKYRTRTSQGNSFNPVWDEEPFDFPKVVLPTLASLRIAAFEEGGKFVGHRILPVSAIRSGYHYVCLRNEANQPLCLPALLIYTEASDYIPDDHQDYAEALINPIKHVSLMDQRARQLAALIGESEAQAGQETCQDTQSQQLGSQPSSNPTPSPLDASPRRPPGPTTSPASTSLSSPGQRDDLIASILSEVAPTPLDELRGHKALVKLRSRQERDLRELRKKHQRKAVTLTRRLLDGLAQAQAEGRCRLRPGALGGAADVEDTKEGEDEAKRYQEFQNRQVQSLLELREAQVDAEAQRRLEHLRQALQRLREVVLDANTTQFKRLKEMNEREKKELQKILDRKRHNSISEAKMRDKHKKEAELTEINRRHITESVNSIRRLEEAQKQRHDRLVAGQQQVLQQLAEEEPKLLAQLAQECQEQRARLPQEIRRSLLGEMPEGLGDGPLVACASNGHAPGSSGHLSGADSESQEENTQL

The assay addresses 1-phosphatidylinositol 4,5-bisphosphate phosphodiesterase beta-3 (Homo sapiens) (UniProt Q01970). Nature of the assay: human PLC-beta3 inhibitors, primary screen, biochemical, fluorescence (AID 720704).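 Note: 0% = median of compound wells on plate and 100% = full blocker control.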 As to conditions: Purified PLC-beta3, fluorogenic substrate, at 12.2 µM, active compounds read high.
Regarding `COc1cccc(NC(=O)C(Sc2nc3ccccc3c(=O)n2CC(C)C)c2ccccc2)c1` (centres undefined), the inhibition is 0.44%.
Consider `CCC(=O)c1ccc(OCC(=O)OCC(=O)N2CCc3ccccc3C2)cc1`, for which the inhibition was -10.2%.
Next, `Cc1ccc(NC(=O)c2nc[nH]c2C(=O)N2CCCCC2)c(C(=O)c2ccccc2)c1`: -2.21%; `O=C(NCc1ccccc1Cl)C(=O)NCC1CCCN1S(=O)(=O)c1cccs1` (centres undefined): -11.5%.
Next, `C=CCn1c(SCc2ccc(Cl)c(Cl)c2)nnc1C(CO)NC(=O)c1ccc(OC)cc1` (centres undefined): 4.74%.
Take `Cc1cc(NC(=O)CSCc2ccccc2C)no1`: the inhibition was -0.65%.
Take `CC(C)c1ccc(Nc2nnc(SCC(=O)c3nnc(-c4ccccc4)o3)s2)cc1`: the inhibition is -19.6%.
Regarding `O=C(NCCSc1ncc(-c2ccccc2)[nH]1)c1ccco1`, the inhibition was -6.81%.
Under `O=c1/c(=C/c2ccc(CNS(=O)(=O)c3ccccc3)o2)sc2n1CCN=2` stands -17.6%.
Under `O=C(CN1CCN(C(=O)C2CCCO2)CC1)Nc1c(Cl)cccc1Cl` (centres undefined) stands -2.62%.
Under `COc1ccc(C(N)c2csc(NC(=O)Nc3cccc(C(F)(F)F)c3)n2)cc1` (centres undefined) stands 11.1% (active).
As to `CCOCCCNC(=O)C1(O)c2cc(Br)ccc2NC(=O)N1c1ccc(C)c(C)c1` (centres undefined), the inhibition is 0.25%.
Next, `CC(=O)NC(Cc1ccc(F)c(F)c1)C(=O)NC1CCN(C(=O)c2ccc(C)cc2)CC1` (centres undefined): -5.45%; `CCOC(=O)N1CCN(Cc2nc(Cc3cccc(C(F)(F)F)c3)no2)CC1`: -6.49%.
Next, `CCN1CCN(c2c(Cl)cccc2NC(=O)c2ccc(Br)o2)CC1`: 1.67%; `Nc1ccn(CC(=O)N2CCN(c3ccccn3)CC2)c(=O)n1`: -1.87%; `O=C(CNC(=O)c1ccccc1)OC(C(=O)Nc1cc([N+](=O)[O-])ccc1F)c1ccccc1` (centres undefined): -0.41%.
With `CCOC(=O)c1cnc(-n2nc(C)cc2C)nc1NNc1cc(C)nc(-c2ccccc2)n1`, the inhibition is 1.49%.
Next, `CCOc1c(Br)cc(/C=C2\C(=O)N(CCC#N)N=C2C)cc1OC`: 13.5% (active).
As for `Cc1ccc2nsnc2c1S(=O)(=O)N1CCCC1C(=O)O` (centres undefined), the inhibition is 5.41%.
Next, `C/C(CC(O)(/C=N/O)c1ccccc1)=N\O` (centres undefined): 3.84%; `Cc1ccc(S(=O)(=O)N2CCC(C(=O)OCC(=O)N(C)c3ccccc3)CC2)cc1C`: -0.47%.
Next, `CN1CCN(C(=O)Cn2c(C(F)(F)F)nc3ccccc32)CC1`: 5.24%; `O=C(C1CCCO1)N1CCN(C(=S)Nc2cccc(Cl)c2)CC1` (centres undefined): 12.1% (active).
Next, `O=C(Nc1ccccc1C(F)(F)F)N1CCCC1c1cccnc1` (centres undefined): -8.96%.
For `CCC1CCCCN1C(=O)CSc1nc2c(c(=O)n(C)c(=O)n2C)n1C` (centres undefined), the inhibition was -1.77%.
Under `Fc1ccc(CNCc2ccc(Br)cc2)cc1` stands 1.89%; under `Nc1cc(N2CCCCCC2)c2nonc2c1[N+](=O)[O-]`, -10.7%; under `O=S(=O)(c1ccc(F)cc1)N1CCN=C1SCc1cccc(F)c1`, -7.5%.
Under `O=C(O)CCCCOn1ccnc1` stands 1.89%; under `CN(C(=O)c1cccc(NC(=O)Cc2cccc(NC(=O)C3CCCN(C(=O)C4CC4)C3)c2)c1)C1CCC1` (centres undefined), 1.11%; under `O=C(c1ccccc1Cl)N(Cc1ccccc1F)N1C(=O)CCCC1=O`, -3.35%.
Next, `CCn1cc(C(=O)NCCC(=O)NCCO)c(=O)c2cc3c(cc21)OCO3`: -11.8%; `COc1ccc(C(=O)NC2(C(F)(F)F)NC(=O)N(CCCc3ccccc3)C2=O)c(OC)c1OC` (centres undefined): 0.7%; `Cc1cc(NC(=O)[C@H](C)NC(=O)c2ccco2)ccc1Br`: -1.12%.
As for `Cc1ccc(S(=O)(=O)N2CCC(C(=O)N[C@@H](C)C(=O)NCc3ccco3)CC2)cc1`, the inhibition is 0.13%.
Under `O=C1NC(=O)C(CCc2ccccc2)(c2ccccc2)N1` (centres undefined) stands 2.82%.
Under `CCC(C)(C(=O)NC1CCCCC1)N(C)C(=O)c1ccc2c(c1)OCO2` (centres undefined) stands 3.07%; under `O=C(NCCCN1CCCC1=O)c1cccc(S(=O)(=O)NCc2ccccc2)c1`, -4.88%; under `CCOC(=O)C1=CCC2C(=O)N(Cc3ccccc3)C(=O)C12` (centres undefined), 0.58%.
Next, `CO[C@@H]1CN(C)C(=O)c2cc(NC(=O)Nc3cc(F)ccc3F)ccc2OC[C@H](C)N(C(=O)c2ccccn2)C[C@@H]1C`: -2.49%.
Consider `CCCC/S(C)=N/S(=O)(=O)c1ccc(C)cc1` (centres undefined), for which the inhibition was 3.14%.
Next, `Cc1cccc(C(=O)Nc2ccccc2C(=O)NCc2cccnc2)c1`: 2.86%; `O=C(Nc1ccccc1C(=O)NCC1CCCO1)c1ccccc1F` (centres undefined): -7.42%.
Next, `CCOC(=O)C1CCN(C(=O)c2cccc(S(=O)(=O)N(CC)c3ccccc3)c2)CC1`: -9.7%; `O=C(CSc1ncn[nH]1)Nc1nc2c(F)c(F)c(F)cc2s1`: -3.83%.
Next, `O=C(NC1CCCC1)C1CC(=O)N(c2ccc(F)cc2)C1` (centres undefined): 1.14%; `CCc1cc(C(=O)c2ccc(OC)cc2)c(NC(=O)CN2CCN(C)CC2)s1`: -17.3%; `Cc1nc2nc(COc3ccccc3)[nH]n2c(=O)c1C`: 2.74%.
For the molecule `NC(=O)C1CC=CCC1C(=O)OCC(Cl)=C(Cl)Cl` (centres undefined), the inhibition was -21%.
Under `Cn1ncc2c(Nc3cccc4ccccc34)ncnc21` stands -6.23%; under `CCC[C@H]1CCCC/C=C\CCCC(=O)OCCN1C(=O)OC(C)(C)C`, 13.5% (active); under `COc1ccc(C(=O)NC2CC2)cc1OC1CCN(Cc2ccc(SC)cc2)CC1`, -5.08%.
Next, `CSCCC(NC(=O)COc1ccccc1)C(=O)N1CCN(c2cccc(C(F)(F)F)c2)CC1` (centres undefined): -10.1%.
Next, `CCCCc1nc2ccccc2c(NC(=O)CN2CCN(C)CC2)c1CCC`: 32% (active); `O=C1CCC(C(=O)N2CCC(O)(c3ccccc3)CC2)CN1CCc1ccccc1` (centres undefined): -8.61%.
As for `O=C(c1ccc(OC2CCN(C/C=C/c3ccc(F)cc3)CC2)cc1)N1CCCCC1`, the inhibition was -10.6%.
Under `CCOC(=O)C1C(c2ccc(OC)c(OC)c2)c2c([nH][nH]c2=O)CC1(C)O` (centres undefined) stands -7.78%; under `Cc1ccc(C)c(NC(=O)c2ccc(OC(=O)c3ccco3)cc2)c1`, -2.18%; under `Cc1cc(NC(=O)COc2ccccc2C#N)no1`, -4.84%.
As to `CCc1cc2c(=O)c(-c3ccon3)c(N)oc2cc1OC`, the inhibition is -1.51%.
Under `O=C(NCc1ccco1)c1nn2cccnc2c1Cl` stands -10.8%; under `O=C(NC(CC(=O)N1CCN(c2ccccc2)CC1)c1ccccc1)c1ccccc1Cl` (centres undefined), 2.68%.
Under `CCC(C(=O)NCCC(C)C)N(Cc1ccccc1Cl)C(=O)c1snc(C(N)=O)c1N` (centres undefined) stands -123%; under `COC(=O)NC1(C(F)(F)F)NC(=O)N(C2CCCCC2)C1=O` (centres undefined), 13.8% (active); under `O=S1(=O)C[C@@H](N2CCN(CCO)CC2)[C@H](COCc2ccccc2)N1`, -7.43%.
Turning to `COCCNc1ccc(-c2n[nH]c(=O)c3ccccc23)cc1[N+](=O)[O-]`, the inhibition is -3.71%.
As for `CO/N=C(/CS(=O)(=O)c1ccc(Br)cc1)c1ccc(OC)cc1`, the inhibition was 0.43%.
Under `CCCOc1ccc(Cc2c(O)nc(N)[nH]c2=O)cc1C` stands -5%.
Next, `Cc1cccc(OCc2nnc(SCc3nc4cc(C(F)(F)F)ccc4c(=O)[nH]3)o2)c1`: -14.6%.
Under `CC1=C(C(=O)N2CCOCC2)CC(CC(=O)NCc2cccc3ccccc23)C(=O)N1CCC1=CCCCC1` (centres undefined) stands 3.78%.
As to `Cc1cc(C(=O)N2CCC(C(=O)O)CC2)c(C(F)(F)F)o1`, the inhibition was -3.87%.
Next, `CC1=CC(=O)C=CC1(C)C(Cl)(Cl)Cl` (centres undefined): 0.48%.
In the case of `COC(=O)C1=C(N)Oc2cc(C)oc(=O)c2C1c1cccnc1` (centres undefined), the inhibition was -0.05%.
Regarding `COc1ccc([N+](=O)[O-])cc1N(CC(O)CN(CC(C)C)CC(C)C)S(=O)(=O)c1ccc(C)cc1` (centres undefined), the inhibition was -4.79%.
Next, `COCCCn1cc(CN2CC(N(C)C)CS2(=O)=O)nn1` (centres undefined): -1.16%; `Cc1nnc(SCc2ccc(C(=O)c3ccc(Cl)cc3)o2)n1-c1ccccc1`: 0.27%; `CCC1C(C#N)=C(SC)NC2=C1C(=O)CC(C)(C)C2` (centres undefined): -65.6%.
Under `CC(C)Cn1c(SCC(=O)Nc2ccc(Cl)cc2F)nc(O)cc1=O` stands -1.44%; under `CC(C)C(=O)N1CCN(CCN=CC2=C(O)CC(c3ccco3)CC2=O)CC1` (centres undefined), -7.32% and -15%; under `CCC(=O)c1ccc(N2CCN(C(=O)c3cc([N+](=O)[O-])ccc3F)CC2)c(F)c1`, -2.14%.
Turning to `Cn1c(SCC(=O)Nc2cccc(O)c2)nnc1-c1ccc(S(=O)(=O)N2CCOCC2)cc1`, the inhibition was 1.37%.
Next, `Cc1cc2nc(SCCN3CCOCC3)[nH]c2cc1C`: 10.8% (active).
Next, `CCOC(=O)c1cc2ccccc2n1CC(=O)c1ccccc1`: -2.72%; `CCCOc1cccc(C(=O)Nc2ccccc2C(=O)N2CCN(C)CC2)c1`: -3.82%; `O=C(C(=O)N1CCN(c2ccccc2)CC1)c1ccc2c(c1)OCO2`: -0.14%.
Under `CCCOc1cccc(C(=O)NCCCNC(=O)c2cccnc2)c1` stands -4.69%; under `COc1cc(OC)cc(C(=O)OCC(=O)Nc2sccc2C(N)=O)c1`, -6.31%; under `CC(=O)O[C@@]1(C(C)=O)CCC2[C@H]3C=C(C)C4=CC(=O)CC[C@@]4(C)C3CC[C@]21C` (some centres undefined), -4.21%.

For the origin of these results see PubChem BioAssay AID720704 (The Scripps Research Institute Molecular Screening Center, 2013).
